Compound activity deposited in PubChem by several laboratories.
The list is not random: actives were taken first. Their share in the collection is about 3%.
MITF TRPM1 inh = MITF TRPM1 promoter inhibition in SK-MEL-5 cells. SK-MEL-5 TRPM1 promoter luciferase, 24 h. inhibition, % at 12.5 µM. hit rate 0.83% among 330,000;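 active = mean inhibition across replicates of 60% or more, whatever share of single replicates reaches that level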
Peg3 prom inh = reduces Peg3 promoter-driven luciferase expression in HeLa | HeLa PEG-Prom luciferase reporter, luminescence, overnight | AID 588405 | hit rate 1.7% among 360,000 | inhibition, % at 20 µM;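 active = inhibition of at least 50% at 20 µM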
CF NFkB inh = inhibitors of cystic fibrosis induced NF-kB; KKLEB NF-kB-GFP reporter, PAF-induced, GFP fluorescence overnight; inhibition, % at 5 µM; hit rate 0.86% among 360,000;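 active = at least 50% inhibition at 5 µM, scaled per plate between neutral and stimulator controls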;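 note: PAF is a Pseudomonas aeruginosa culture filtrate used as stimulus; plate controls were PAF-stimulated DMSO wells for no effect and unstimulated DMSO wells for full effect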
KKLEB tox = CF airway cell cytotoxicity counter-screen | KKLEB CF airway cells viability, ATPlite luminescence, overnight; active compounds read low; cells stimulated with P. aeruginosa culture filtrate | activity change (cytotoxicity), % at 5 µM | hit rate 0.36% among 360,000;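 active = corrected activity change at or below -50% at 5 µM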
HIF-2a block = HIF-2a inhibition; 786-0 RCC cells HIF-2a reporter, luciferase luminescence, overnight; inhibition, % at 18.8 µM; hit rate 0.72% among 360,000;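 active = inhibition of the luminescence signal of 40% or more relative to plate controls, in a single-dose primary screen at 18.75 µM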
LMP1 NFkB inh = reduces LMP1-driven NF-kappaB luciferase signal | LMP1-induced NF-kappaB luciferase reporter cells, luminescence | inhibition, % at 12.5 µM | hit rate 0.69% among 350,000; in the data active = inhibition above about 41%;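 note: 0% = neutral control wells and 100% = reference inhibitor control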
CF NFkB inh conf = confirmation of cystic fibrosis induced NF-kB inhibitors | shares compounds with CF NFkB inh | KKLEB CF airway cells, PAF-induced NF-kB-GFP fluorescence, overnight | inhibition, % at 5 µM | hit rate 64% among 1,300; in the data active = inhibition above about 40%;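 note: stimulus PAF is a Pseudomonas aeruginosa filtrate and not platelet activating factor; plate controls were DMSO wells with stimulus for no effect and unstimulated DMSO wells for full effect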
Starred values were filed as active, the others as inactive; . = no result shown.

SMILES	MITF TRPM1 inh	Peg3 prom inh	CF NFkB inh	KKLEB tox	HIF-2a block	LMP1 NFkB inh	CF NFkB inh conf
Cc1ccccc1C(=O)Nc1ccc2c(c1)OCCO2	9.5	-56.1	11.9	0.2	-47.5	31.6	.
Cc1ccc(CCC(=O)Nc2ncc(Cc3cccc(Cl)c3Cl)s2)o1	27.4	31.4	52.2*	-32.4	31.1	-8.7	78.4*
CCNC(=O)C1CCCN(C(=O)c2ccc(F)c(Cl)c2)CC1 (configuration not stated)	.	-0.7	11.2	3.8	1.3	.	.
c1ccc2c(c1)Nc1ccncc1S2	-6.7	0.1	52.4*	-3.7	25.4	6.7	77.4*
O=C(N1CCCCC1)N1CCN(C(c2ccccc2)c2ccccc2)CC1	0.8	18.6	7.1	11.6	17.2	-8.8	.
CCN(CC)c1ccc(/C=N/Nc2ccc(C)cc2)c(O)c1	-12.3	-41.8	-1.0	6.0	-11.0	-17.8	.
CCN(c1ccccc1)c1nc(C#N)nc(N(CC)c2ccccc2)n1	14.4	1.4	52.3*	-24.7	23.5	7.9	-20.0
CC(=O)OCC(=O)C1(O)CCC2C3CC(C)C4=CC(=O)C=CC4(C)C3C(O)CC21C (configuration not stated)	.	-17.6	65.4*	44.6	17.9	.	4.3
CCCCCCCCCc1nc2sc3c(c2c(=O)n1NC(=O)c1ccc([N+](=O)[O-])cc1)CC(C)(C)OC3	8.6	8.6	55.3*	-41.7	-12.2	2.8	62.1*
COC(=O)N1C(=O)[C@@](c2ccccc2)(C2CCCCC2)N1C(=O)OC	20.6	83.7*	66.2*	-24.2	24.1	-7.0	48.7*
N#Cc1cc2c([nH]c1=S)CCCC2	6.6	10.5	-15.7	1.4	-4.5	14.2	.
Cc1ccc(NC(=O)/C=C/c2ccco2)nc1	5.2	-131.5	65.1*	-37.9	-150.6	2.2	73.3*
Cc1ccc(NC(=O)c2nc[nH]c2C(=O)NCCCNC(=O)c2[nH]cnc2C(=O)Nc2ccc(C)cc2)cc1	-26.1	83.8*	52.4*	-12.9	1.7	5.8	78.7*
CN(CC(=O)Nc1ccccc1Cl)C(=O)COC(=O)c1nc(Cl)c(Cl)c(Cl)c1Cl	73.5*	104.6*	87.0*	-41.6	38.5	-12.3	-100.2
Cc1noc(C)c1C(=O)N1CCC1(C)C(=O)NS(=O)(=O)c1cccc(F)c1 (configuration not stated)	.	1.0	9.4	0.2	12.6	.	.
COc1ccc(OC)c(Nc2ncnc3ccccc23)c1	-14.9	-6.7	11.4	-1.8	-8.7	11.1	.
CCN1CCN(c2ccc(S(=O)(=O)N3CCCCC3)cc2NC(=O)/C=C/c2ccc(F)cc2)CC1	-3.8	17.9	6.1	-12.4	3.7	1.9	.
COc1cccc(/C=N/n2c(C3CCCCC3)n[nH]c2=S)c1	-0.4	18.0	60.4*	-12.0	7.2	1.2	76.8*
CCN(CC)S(=O)(=O)c1ccc(NC(=O)Nc2cccc(C(F)(F)F)c2)cc1	60.5*	52.1*	61.1*	-48.7	29.1	26.8	81.4*
C[C@@H]1CC=C[C@H]2[C@H]1C(=O)N(Cc1ccccc1)[C@H]2c1cccc([N+](=O)[O-])c1	-7.6	17.9	56.2*	-21.4	13.3	-4.6	16.4
O=C(NCC1CCOCC1)C1Cc2c(-c3ccccc3Oc3ccccc3)ccnc2O1 (configuration not stated)	.	33.5	3.3	-4.2	9.4	.	.
O=C(NCCCc1ccccc1)c1cccc(Br)c1	-25.8	-90.0	13.5	-9.0	-112.9	-11.9	.
Oc1c(C(c2ccccc2)N2CCCCC2)ccc2ccccc12 (configuration not stated)	.	19.9	68.1*	-31.1	11.0	-0.5	26.8
COc1ccc(-c2cc(C(=O)NCC(c3ccccc3)N(C)C)c3ccccc3n2)cc1OC (configuration not stated)	0.4	16.9	17.1	-11.1	-27.5	-5.4	.
COC(=O)N1C(=O)[C@@](Cc2ccccc2)(c2ccccc2)N1C(=O)OC	38.2	24.8	56.6*	-9.8	6.7	-2.6	54.6*
SMILES	MITF TRPM1 inh	Peg3 prom inh	CF NFkB inh	KKLEB tox	HIF-2a block	LMP1 NFkB inh	CF NFkB inh conf
COc1ccc(NC(=O)Cn2nnc(C(=O)Nc3ccc(F)c(Cl)c3)c2N)cc1	-7.0	21.6	60.6*	-43.9	-1.7	-3.6	-1.1
COc1ccc(C=C2C(=O)c3ccccc3C2=O)cc1O	10.5	-3.8	-7.8	-7.7	10.6	-7.7	.
COCc1cc(C)nc(OCC(=O)N/N=C/c2ccco2)c1C#N	3.2	5.5	-11.9	2.2	4.5	1.4	.
COc1ccc(CNC(=O)C[C@H]2C[C@H](C(=O)N3CCCCC3)[C@@]3(CCc4ccccc4)c4[nH]c5ccc(Cl)cc5c4CCN3C2=O)cc1OC	29.8	27.6	50.8*	-9.6	-27.5	17.7	39.2
Cn1cccc1C(=O)NC(=O)COC(=O)c1ccc(S(C)(=O)=O)c([N+](=O)[O-])c1	85.8*	101.8*	66.7*	-18.3	35.7	-1.4	59.3*
CCC1(O)CC2CN(CCc3c([nH]c4ccccc34)C(C(=O)OC)(c3cc4c(cc3OC)N(C=O)C3C(O)(C(=O)OC)C(OC(C)=O)C5(CC)C=CCN6CCC43C65)C2)C1 (configuration not stated)	51.5	-21.6	58.5*	-8.2	32.0	-2.1	92.0*
CC(=O)Nc1ccc(-c2ccnc3c2CC(C(=O)NCc2ccccc2)O3)cc1 (configuration not stated)	.	-19.8	55.7*	-24.0	16.6	.	48.8*
CCc1nc2ccc(C(=O)Nc3cccc(OCC(=O)N(C)C)c3)cn2c1N(C)Cc1cc2ccccc2s1	.	72.8*	52.6*	-10.2	-18.5	.	13.6
O=C(Nc1ccc2nc3n(c(=O)c2c1)CCCCC3)c1ccccc1[N+](=O)[O-]	-36.6	-35.5	25.0	-9.9	-62.0	1.6	.
C=CCN(CC=C)Cc1cc(=O)oc2cc(OC)ccc12	.	-7.8	4.3	-22.3	4.1	.	.
CCCOc1c(Br)cc(C(=O)OCc2cc(=O)n3ccsc3n2)cc1OC	29.5	13.5	57.6*	3.4	7.9	-0.9	26.2
CCN(CC)c1ccc2cc(-c3nc4ccccc4n3C)c(=O)oc2c1	-7.8	-169.1	27.3	-20.9	-260.9	-25.0	.
CC[C@@H]1CC=C[C@H]2[C@H]1C(=O)N(Cc1ccccc1)[C@H]2c1ccoc1	17.2	87.8*	59.2*	-18.7	32.3	-0.7	13.0
CC(C)CC1C(=O)N(Cc2cn(CCC3OCCO3)nn2)CCS(=O)(=O)N1Cc1ccc(-c2cccc(CO)c2)cc1 (configuration not stated)	.	-2.2	6.3	10.7	21.9	14.9	.
